Assay results taken from PubChem BioAssay (Tox21).
Inconclusive results are not listed. Where a call stands in place of a potency, no number is given. Active and inactive are the calls of the source. Calls follow the shape of the dose curve; as a rule, active = well fitted curve in the direction sought with a large enough effect in the repeat runs; inconclusive = weak or mixed curves; inactive = no such curve, though single readings can be large; an effect the other way counts as inactive or inconclusive.

Assay: Caspase-3/7 induction in CHO-K1 cells by small molecules, qHTS assay (AID 1346980); also: nearly all actives have a fitted effect of over 15% in size
Conditions: CHO-K1 caspase-3/7 induction, Caspase-Glo luminescence, 17 h; series mostly up to 92.4 µM
In short: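 Wild-type cells were seeded at 1,500 per well and settled 5 hr at 37 C, 5% CO2, then exposed to DMSO-dissolved compounds for 17 hr. Caspase-Glo 3/7 reagent was added, and luminescence was read after 30min at room temperature.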

For `C=CCN=C=S`, which outcome is on record?
The outcome was “inactive”.

For `CCOP(=S)(OCC)Oc1cc(C)nc(C(C)C)n1`, which outcome is on record?
Its outcome is “inactive”.

Which outcome does the source give for `Nc1cc(Cl)cc(Cl)c1` here?
The outcome was “inactive”.

Which outcome does the source give for `O=C(O)C1C(C(=O)O)C2(Cl)C(Cl)=C(Cl)C1(Cl)C2(Cl)Cl` (configuration not stated) here?
Its outcome is “inactive”.

For `N#Cc1ccccn1`, which outcome is on record?
Its outcome is “inactive”.

Which outcome does the source give for `[N-]=[N+]=CC(=O)OC[C@H](N)C(=O)O` here?
Its outcome is “inactive”.

Which outcome does the source give for `CN(C)NC(=O)CCC(=O)O` here?
The outcome was “inactive”.

For `CC(=O)C1CCOC1=O` (configuration not stated), which outcome is on record?
Its outcome is “inactive”.

For `O=C(O)Cc1ccccc1`, which outcome is on record?
Its outcome is “inactive”.

Which outcome does the source give for `COP(=S)(OC)Oc1ccc(SC)c(C)c1` here?
The outcome was “inactive”.

For `c1ccc2c(c1)CCCC2`, which outcome is on record?
Its outcome is “inactive”.

Which outcome does the source give for `CC(=O)/C=C/c1ccccc1` here?
Its outcome is “inactive”.

For `C/C=C/c1ccc2c(c1)OCO2`, which outcome is on record?
Its outcome is “inactive”.

For `Cc1cccc(C)c1N`, which outcome is on record?
The outcome was “inactive”.

For `COc1nc(NC(C)C)nc(NC(C)C)n1`, which outcome is on record?
The outcome was “inactive”.

With `N#Cc1cccc(C#N)c1` as the molecule, how does the outcome read?
The outcome was “inactive”.

Which outcome does the source give for `Nc1cccc(Cl)c1` here?
The outcome was “inactive”.

Which outcome does the source give for `OC[C@@H](O)[C@H]1O[C@@H]2O[C@H](C(Cl)(Cl)Cl)O[C@@H]2[C@H]1O` here?
Its outcome is “inactive”.

Which outcome does the source give for `COP(=S)(OC)SCN1C(=O)c2ccccc2C1=O` here?
The outcome was “inactive”.

With `Nc1nc(N)nc(NC2CC2)n1` as the molecule, how does the outcome read?
The outcome was “inactive”.

Which outcome does the source give for `Cc1ccc(N=C=O)cc1N=C=O` here?
The outcome was “inactive”.

Which outcome does the source give for `CC(C)CCCCCCOC(=O)c1ccccc1C(=O)OCCCCCCC(C)C` here?
Its outcome is “inactive”.

For `CN(C)C(=O)Cl`, which outcome is on record?
The outcome was “inactive”.

For `Cc1ccc(O)c(C)c1`, which outcome is on record?
The outcome was “inactive”.

With `NNc1ccccc1` as the molecule, how does the outcome read?
The outcome was “inactive”.

With `C=CC#N` as the molecule, how does the outcome read?
Its outcome is “inactive”.

For `CCCCCCCCCCCCCCCCCC(=O)O`, which outcome is on record?
The outcome was “inactive”.

With `CC12CC1(C)C(=O)N(c1cc(Cl)cc(Cl)c1)C2=O` (configuration not stated) as the molecule, how does the outcome read?
The outcome was “inactive”.

Which outcome does the source give for `C=C(C)C(=O)OCC(CC)CCCC` (configuration not stated) here?
Its outcome is “inactive”.

With `CC[N+](=O)[O-]` as the molecule, how does the outcome read?
Its outcome is “inactive”.

Which outcome does the source give for `O=C(O)C(Br)Br` here?
Its outcome is “inactive”.

Assay: Caspase-3/7 induction in HepG2 cells by small molecules, qHTS cell viability counter screen (AID 1346981); also: nearly all actives have a fitted effect of over 30% in size
Conditions: CellTiter-Fluor fluorescence, 17 h; series mostly up to 92.4 µM
In short: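 Wild-type HepG2 cells, 2,000/well, settled 5 hr at 37 C, 5% CO2 before compound addition. Viability read by CellTiter-Fluor fluorescence, reagent added after 16 hr compound exposure, then 1 hr at 37C, in the same wells as the caspase read.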

For `C=CCN=C=S`, which Potency is on record?
The Potency was “inactive”.

Which Potency does the source give for `CCOP(=S)(OCC)Oc1cc(C)nc(C(C)C)n1` here?
The Potency was “inactive”.

For `Nc1cc(Cl)cc(Cl)c1`, which Potency is on record?
Its Potency is “inactive”.

With `O=C(O)C1C(C(=O)O)C2(Cl)C(Cl)=C(Cl)C1(Cl)C2(Cl)Cl` (configuration not stated) as the molecule, how does the Potency read?
Its Potency is “inactive”.

For `N#Cc1ccccn1`, which Potency is on record?
Its Potency is “inactive”.

For `[N-]=[N+]=CC(=O)OC[C@H](N)C(=O)O`, which Potency is on record?
The Potency was “inactive”.

For `CN(C)NC(=O)CCC(=O)O`, which Potency is on record?
Its Potency is “inactive”.

For `CC(=O)C1CCOC1=O` (configuration not stated), which Potency is on record?
The Potency was “inactive”.

Which Potency does the source give for `O=C(O)Cc1ccccc1` here?
Its Potency is “inactive”.

For `COP(=S)(OC)Oc1ccc(SC)c(C)c1`, which Potency is on record?
Its Potency is “inactive”.

Which Potency does the source give for `c1ccc2c(c1)CCCC2` here?
The Potency was “inactive”.

With `CC(=O)/C=C/c1ccccc1` as the molecule, how does the Potency read?
The Potency was “inactive”.

Which Potency does the source give for `C/C=C/c1ccc2c(c1)OCO2` here?
The Potency was “inactive”.

With `Cc1cccc(C)c1N` as the molecule, how does the Potency read?
Its Potency is “inactive”.

Which Potency does the source give for `COc1nc(NC(C)C)nc(NC(C)C)n1` here?
The Potency was “inactive”.

Which Potency does the source give for `N#Cc1cccc(C#N)c1` here?
The Potency was “inactive”.

Which Potency does the source give for `Nc1cccc(Cl)c1` here?
Its Potency is “inactive”.

For `OC[C@@H](O)[C@H]1O[C@@H]2O[C@H](C(Cl)(Cl)Cl)O[C@@H]2[C@H]1O`, which Potency is on record?
Its Potency is “inactive”.

For `COP(=S)(OC)SCN1C(=O)c2ccccc2C1=O`, which Potency is on record?
The Potency was “inactive”.

For `Nc1nc(N)nc(NC2CC2)n1`, which Potency is on record?
The Potency was “inactive”.

With `Cc1ccc(N=C=O)cc1N=C=O` as the molecule, how does the Potency read?
Its Potency is “inactive”.

Which Potency does the source give for `CC(C)CCCCCCOC(=O)c1ccccc1C(=O)OCCCCCCC(C)C` here?
The Potency was “inactive”.

For `CN(C)C(=O)Cl`, which Potency is on record?
The Potency was “inactive”.

Which Potency does the source give for `Cc1ccc(O)c(C)c1` here?
The Potency was “inactive”.

For `NNc1ccccc1`, which Potency is on record?
The Potency was “inactive”.

For `C=CC#N`, which Potency is on record?
The Potency was “inactive”.

With `CCCCCCCCCCCCCCCCCC(=O)O` as the molecule, how does the Potency read?
Its Potency is “inactive”.

For `CC12CC1(C)C(=O)N(c1cc(Cl)cc(Cl)c1)C2=O` (configuration not stated), which Potency is on record?
Its Potency is “inactive”.

With `C=C(C)C(=O)OCC(CC)CCCC` (configuration not stated) as the molecule, how does the Potency read?
Its Potency is “inactive”.

With `CC[N+](=O)[O-]` as the molecule, how does the Potency read?
The Potency was “inactive”.

With `O=C(O)C(Br)Br` as the molecule, how does the Potency read?
Its Potency is “inactive”.
